Consider 36 compounds from PubChem BioAssay.

A number with no mark means an inactive call. Calls of active or inactive are those of the source.

The assay is described as follows: S. pombe growth modifiers, basal conditions – strain 972, OD600, 24 h, no modulator, primary screen (AID 1090).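 Note: basal condition with compound alone and no growth modifier present; test concentration not given here.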 The conditions noted are these: S. pombe 972 growth, higher = more signal, called active from +8 up or from −8 down.
For the compound `Cc1ccc(S[C@]2(C(=O)O)CC(=O)N(Cc3cc(C(F)(F)F)cc(C(F)(F)F)c3)[C@@H]2c2ccc(CO)cc2)cc1`, the z-score was -0.539.

For the compound `CCOC(=O)[C@H]1[C@@H]2C(=O)N3CCC[C@H]3[C@H](O[Si](C(C)C)(C(C)C)C(C)C)[C@H]2C=C2CCN(S(=O)(=O)c3ccc(C)cc3)C[C@H]21`, the z-score is -0.772. The value for `CO[C@H]1O[C@H](CO)[C@@H](OC(=O)Nc2ccccc2-c2ccccc2)[C@H](OC(=O)Nc2ccc3c(c2)OCO3)[C@H]1OC(=O)Nc1ccc2c(c1)OCO2` was 1.35.

Take `COc1ccccc1CN1C(=O)c2ccccc2[C@@]2(Cc3ccccc3N(CC(F)(F)F)C2=O)[C@@H]1c1ccc(CO)cc1`: the z-score was 0.181. For `CN(C)C(=O)[C@@]1(Cc2ccccc2CN=[N+]=[N-])N=C(c2ccc(OCCCO)cc2)O[C@H]1c1ccccc1CN=[N+]=[N-]` the value was 1.19. `COc1ccc(CCN2C(=O)[C@@]3(Cc4ccccc42)c2ccccc2C(=O)N(Cc2ccccc2OC)[C@H]3c2ccc(CO)cc2)cc1`: the z-score was -1.23.

Regarding `O=C1C2C=CC(C(O)c3ccc(Br)cc3)N(Nc3ccccc3F)C2C(=O)N1c1ccccc1` (stereo unspecified), the z-score was -0.435.

Consider `C=CCC(OC(C)=O)[C@@H]1[C@@H](N(Cc2cccc3ccccc23)C(=O)Cc2ccc(OC)cc2)c2cc(OCCCO)ccc2N1C(=O)c1ccc2ccccc2n1` (stereo partly specified), for which the z-score was 0.787. Consider `COC(=O)C(CC#Cc1ccc2c(c1)[C@]1(C(=O)N2)[C@H](c2ccccc2OCCO)N2[C@H](c3ccccc3)[C@H](c3ccccc3)OC(=O)[C@H]2[C@@H]1C(=O)NC[C@H](O)c1ccccc1)C(=O)OC`, for which the z-score is 1.32. For `COc1ccc([Si](C)(C)[C@H]2[C@H](CCO)O[C@@]3(C(=O)N(Cc4cccc(N5C(=O)COc6ccccc65)c4)c4ccccc43)[C@@H]2C)cc1` the value was -0.845; for `CCCCCCc1nc(C2CC2)cc2c1[Si](C(C)C)(C(C)C)OC2`, -0.183. As to `C=CCNC(=O)[C@@H]1[C@H]2C(=O)O[C@H](c3ccccc3)[C@H](c3ccccc3)N2[C@H](c2ccc(O)cc2)[C@@]12C(=O)N(C(=O)OCCOC)c1ccc(C#CC3(O)CCCCCC3)cc12`, the z-score is 0.183. For `CC(CO)N1C(=O)[C@@H]2[C@H]3C(=O)OCC=C[C@H]3OC23C=CCN(Cc2ccccc2)C(=O)[C@@H]13` (stereo partly specified) the value was -0.528. For `[N-]=[N+]=NCc1ccccc1C[C@@]1(C(=O)NCc2ccccc2)N=C(c2ccc(OCCCO)cc2)O[C@@H]1c1ccccc1N=[N+]=[N-]` the value was 1.57. For `C=CCN1Cc2ccccc2[C@H]2OC(c3ccc(OCCCO)cc3)=N[C@@]2(CC=C)C1=O` the value was -7.01; for `Cc1cc(C)cc(N2C(=O)CSC2c2cccc([N+](=O)[O-])c2)c1` (stereo unspecified), 0.223; for `CCOc1cc(C(O)C2C=CC3C(=O)N(C)C(=O)C3N2Nc2ccccc2)ccc1O` (stereo unspecified), 1.23. Regarding `[N-]=[N+]=Nc1ccccc1C[C@]1(C(N)=O)N=C(c2ccc(OCCCO)cc2)O[C@H]1c1ccccc1N=[N+]=[N-]`, the z-score is -1.28. On to `NC(=O)NCC#Cc1ccc2c(c1)[C@]1(C(=O)N2)[C@H](C(=O)O)[C@H]2C(=O)O[C@H](c3ccccc3)[C@H](c3ccccc3)N2[C@@H]1c1ccc(OCCO)cc1`, for which the z-score is 0.459. For `CCCCCCc1nc(C2CC2)cc2c1[Si](C(C)C)(C(C)C)O[C@H]2c1ccccc1` the value was -0.575; for `COc1cc2c(cc1OC)CN(C(=O)[C@@H]1[C@H]3C(=O)O[C@H](c4ccccc4)[C@H](c4ccccc4)N3[C@H](c3ccc(OCCO)cc3)[C@@]13C(=O)Nc1ccc(C#CC4(O)CCCCCC4)cc13)CC2`, 0.888; for `O=C1C[C@@](C(=O)NCCN2CCOCC2)(c2ccc([N+](=O)[O-])cc2)[C@@H](c2ccc(CO)cc2I)N1C1CCCCC1`, -2.09.

Take `COC(=O)[C@@]1(Cc2ccc(F)cc2)[C@H]2c3cc(C(=O)N4CCCC4)n(CCc4ccc(O)c(O)c4)c3C[C@H]2CN1C(=O)c1ccccc1`: the z-score is 1.16. In the case of `CC(C)N1C(=O)C[C@@](C(=O)NCCCN(C)C)(c2ccc([N+](=O)[O-])cc2)[C@H]1c1ccc(CO)cc1`, the z-score is -1.42. The value for `COC(=O)C1=CC(CCCO)=CC(C2CC2)N(C)C=C1C(=O)OC` (stereo unspecified) was -0.761; that for `COC(=O)c1c(CC[C@@H](CO)NC(=O)N2CCC[C@H]2Cn2cc(Cc3ccccc3)nn2)oc(C(C)=O)c1C(=O)OC` was -0.279; that for `O=C(N1CCCCC1)[C@@]1(CCS(=O)(=O)c2ccccc2)COC(c2ccc(OCCCO)cc2)=N1` was -1.25. With `CC1=C[C@@]2(CO)C(=O)[C@]3(CO3)[C@@H]1[C@H]1[C@]2(C)C=C(CO)C(=O)[C@]12CO2`, the z-score is -9.27 (active). `CCCNC(=O)[C@@]1(c2ccc([N+](=O)[O-])cc2)CC(=O)N(C2CCCCC2)[C@@H]1c1ccc(CO)cc1`: the z-score was -0.514. For `NC(=O)NCC#Cc1ccc2c(c1)[C@]1(C(=O)N2)[C@H](C(=O)NC[C@H](O)c2ccccc2)[C@H]2C(=O)O[C@H](c3ccccc3)[C@H](c3ccccc3)N2[C@@H]1c1ccc(OCCO)cc1` the value was 0.682. Take `O=C1NC(=O)C2C1C=CC(C(O)CCc1ccccc1)N2Nc1ccc(Cl)cc1Cl` (stereo unspecified): the z-score was -2.05. The value for `CCCCC=C[C@@H](NC(=O)c1ccc(-c2ccccc2)cc1)c1ccccc1` was -1.45. For `COc1ccc([Si](C)(C)[C@@H]2[C@@H](CC(=O)N(CCO)Cc3ccccc3)O[C@]3(C(=O)N(Cc4cccc(N5CCOC5=O)c4)c4ccccc43)[C@H]2C)cc1` the value was -0.21; for `CC(C)N1CC=CC23O[C@@H]4C=CCOC(=O)[C@@H]4[C@H]2C(=O)N(CCCO)[C@@H]3C1=O` (stereo partly specified), -2.28; for `C=CCNC(=O)[C@H]1[C@@H]2C(=O)O[C@@H](c3ccccc3)[C@@H](c3ccccc3)N2[C@@H](c2ccc(O)cc2)[C@]12C(=O)N(C(=O)OCCOC)c1ccccc12`, -0.66. For the compound `O=C1OCC=C[C@H]2OC34C=CCN(c5ccc(Cl)cc5)C(=O)[C@H]3N(CCO)C(=O)[C@@H]4[C@@H]12` (stereo partly specified), the z-score was -0.846.
